Experimental data published in the supplement of paper PMC3616981.
± gives the standard deviation of the averaged measurements.

Compound: CC(C)c1cccc(C(C)C)c1N1C(=O)c2ccc(O)cc2C1=O
Assay: BioMAP readout fold decrease vs vehicle (vehicle/treated); higher = stronger decrease of the readout vs vehicle (values <1 mean increase)
Procedure: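 BioSeek BioMAP human primary cell (co-)culture systems (3C, 4H, LPS, SAg, BE3C, CASM3C, hDFCGF, KF3CT) treated with 5HPP-33 at 1.48, 4.44, 13.3 and 40 µM. Read-outs are protein levels by ELISA, proliferation and SRB total protein. Duplicate rows per assay are averaged as replicates. Tested in ToxCast Phase II for this study; exposure time not stated.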
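Note: Co-cultures of keratinocytes, bronchial epithelial and smooth muscle cells, fibroblasts, HUVECs and PBMCs under stimuli like LPS, TNF-α, IFN-γ, IL-1β, TGF-β or EGF, SRB reflecting cytotoxicity.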

Target	BioMAP readout fold decrease (1.48 µM)	BioMAP readout fold decrease (4.44 µM)	BioMAP readout fold decrease (13.3 µM)	BioMAP readout fold decrease (40 µM)
LPS_MCSF	1.081 ± 0.0067	1.32 ± 0.11	1.686 ± 0.0043	2.21 ± 0.14
hDFCGF_TIMP1	0.847 ± 0.061	0.78536 ± 0.00052	0.608 ± 0.042	0.715 ± 0.069
CASM3C_MCP1	1.07 ± 0.045	1.137 ± 0.0029	1 ± 0.016	0.9734 ± 0.002
